Measurements taken from PubChem BioAssay (NCATS).
Records with an inconclusive call do not appear. The source made the active and inactive calls. Unless noted, the call rests on the fitted dose curve; in most records, active means well fitted curve in the direction sought with a large enough effect; inconclusive means small, poorly fitted or top-dose-only effect, or another doubt; inactive means no such curve, though single readings can be large; an effect the other way counts as inactive or inconclusive.

What was measured:
[1] = molecular target: ATP-dependent 6-phosphofructokinase (Trypanosoma brucei brucei) (UniProt O15648); test: qHTS Assay to Find Inhibitors of T. brucei phosphofructokinase: hit validation (AID 492961);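 further: luminescence reports ADP formed as PFK phosphorylates fructose-6-phosphate with ATP; on the % scale 0 is the no-effect control and ±100 the full control effect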
Procedure, shortened: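 PFK 1.25 nM, F6P 0.5 mM, ATP 0.1 mM, MgCl2 5 mM, 0.1 M TEA pH 8.0, Tween20 0.01%, BSA 0.1%; 45 min RT. ADP-Glo two-step detection, luminescence. qHTS titration; curve fitting with curve-class categorization.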

[2] = molecular target: Ubiquitin carboxyl-terminal hydrolase 1 (Homo sapiens) (UniProt O94782); test: Inhibitors of USP1/UAF1: Pilot qHTS (AID 504865);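 further: rhodamine fluorescence freed from ubiquitin-rhodamine substrate followed over time; top concentration of the series differs between compounds; on the % scale 0 is the no-effect control and ±100 the full control effect; nearly all actives have a fitted effect of over 35% in size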
Procedure, shortened: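 In 50mM HEPES pH 7.8 containing 0.5mM EDTA, 1mM TCEP, 0.1 mg/ml BSA and 0.01% Tween-20, 1nM USP1/UAF1 is exposed to compound for 15 min, then Ub-Rho (150nM final) is added and fluorescence is read over time.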

[3] = S16 Schwann cell viability assay (CellTiter-Glo assay) (AID 624031);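 further: native untransfected S16 rat Schwann cells; cellular ATP luminescence as a viability measure; plate controls were DMSO-treated cells for no effect and cell-free wells for full effect; nearly all actives have a fitted effect of over 70% in size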
Procedure, shortened: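 Parental S16 cells, 24 h compound, 37 °C. ATP-luminescence viability; DMSO = 0% activity, empty wells as reference; curves classified by fit quality and efficacy.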

[4] = S16 Schwann cell PMP22 intronic element firefly luciferase assay (AID 624032);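 further: plate controls were DMSO for no effect and PTC124 positive control mean for full effect; nearly all actives have a fitted effect of over 30% in size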
Procedure, shortened: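 Rat S16 Schwann cells stably carrying a PMP22 intronic element-driven Fluc reporter were seeded overnight, then exposed to compounds for 24 h at 37 °C. Luminescence was normalized to PTC124 (positive control) and DMSO (0% activity).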

[5] = S16 Schwann cell PMP22 intronic element beta-lactamase assay (AID 624044; calls by dose curve;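 further: 0% = DMSO and -100% = potassium clavulanate positive control; nearly all actives have a fitted effect of over 15% in size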)
Procedure, shortened: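 Beta-lactamase reporter under a PMP22 intronic regulatory element in stable S16 rat Schwann cells; 24 h compound exposure. 460 nm blue signal normalized between DMSO (0%) and potassium clavulanate, with 535 nm FRET tracking viability; curves classed by r2 and response.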

[6] = NCATS anti-infectives library activity on HEK293 viability as a counter-qHTS vs the C. elegans viability qHTS (AID 1745854); further: on the % scale 0 is the no-effect control and ±100 the full control effect
Procedure, shortened: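 Cytotoxicity counter-screen to a worm viability qHTS: CellTiter-Glo luminescence read 10 min after reagent addition. Compounds (final up to 41.7 uM, a 1:5 dilution series) incubated 24 hr at 37C with 1,500 HEK293 cells per well; digitonin control.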

[7] = molecular target: Glutathione peroxidase 1 (Homo sapiens) (UniProt P07203); test: Primary qHTS Assay for Inhibitors of Recombinant Selenoprotein Glutathione Peroxidase 1 (GPX1) (AID 1845191); further: nearly all actives have a fitted effect of over 65% in size
Procedure, shortened: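 GPX1 10 nM, GR 100 nM, GSH 1 mM, NADPH 0.5 mM, CHP 0.5 mM (final). 30-min cpd preincubation, RT. Ex340/Em450 read t=0, t=15 min.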

[8] = qHTS profiling for inhibitors of Plasmodium falciparum proliferation (AID 504749);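 further: 0% = DMSO vehicle and full inhibition = artemisinin control; nearly all actives have a fitted effect of over 60% in size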; settings: P. falciparum in erythrocytes, SYBR Green DNA, 72 h, at 28.7 µM (top of the series)
Procedure, shortened: (§1)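 Quantitative HTS: compounds pinned into medium, infected erythrocytes added (0.3% parasitemia, 2.5% hematocrit), 72 h culture at 37 C under 5% CO2. Saponin/Triton lysis with SYBR Green I, overnight RT, then fluorescence read.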

[9] = system: 3D7; test: as above; settings: P. falciparum in erythrocytes, SYBR Green DNA, 72 h; series mostly up to 28.7 µM
Procedure, shortened: as §1

[10] = system: 7G8; test: as above; settings: P. falciparum in erythrocytes, SYBR Green DNA, 72 h; series mostly up to 28.7 µM
Procedure, shortened: as §1

[11] = system: AA1029; test: as above; settings: P. falciparum in erythrocytes, SYBR Green DNA, 72 h; series mostly up to 28.7 µM
Procedure, shortened: as §1

[12] = system: AS120; test: as above; settings: P. falciparum in erythrocytes, SYBR Green DNA, 72 h; series mostly up to 28.7 µM
Procedure, shortened: as §1

[13] = system: ATS189; test: as above; settings: P. falciparum in erythrocytes, SYBR Green DNA, 72 h; series mostly up to 28.7 µM
Procedure, shortened: as §1

[14] = system: ATS95; test: as above; settings: P. falciparum in erythrocytes, SYBR Green DNA, 72 h; series mostly up to 28.7 µM
Procedure, shortened: as §1

[15] = system: C2A; test: as above; settings: P. falciparum in erythrocytes, SYBR Green DNA, 72 h; series mostly up to 28.7 µM
Procedure, shortened: as §1

[16] = system: CP185; test: as above; settings: P. falciparum in erythrocytes, SYBR Green DNA, 72 h; series mostly up to 28.7 µM
Procedure, shortened: as §1

[17] = system: CP191; test: as above; settings: P. falciparum in erythrocytes, SYBR Green DNA, 72 h; series mostly up to 28.7 µM
Procedure, shortened: as §1

[18] = system: CP192; test: as above; settings: P. falciparum in erythrocytes, SYBR Green DNA, 72 h; series mostly up to 28.7 µM
Procedure, shortened: as §1

[19] = system: CP194; test: as above; settings: P. falciparum in erythrocytes, SYBR Green DNA, 72 h; series mostly up to 28.7 µM
Procedure, shortened: as §1

[20] = system: CP201; test: as above; settings: P. falciparum in erythrocytes, SYBR Green DNA, 72 h; series mostly up to 28.7 µM
Procedure, shortened: as §1

[21] = system: CP211; test: as above; settings: P. falciparum in erythrocytes, SYBR Green DNA, 72 h; series mostly up to 28.7 µM
Procedure, shortened: as §1

[22] = system: CP215; test: as above; settings: P. falciparum in erythrocytes, SYBR Green DNA, 72 h; series mostly up to 28.7 µM
Procedure, shortened: as §1

[23] = system: CP217; test: as above; settings: P. falciparum in erythrocytes, SYBR Green DNA, 72 h; series mostly up to 28.7 µM
Procedure, shortened: as §1

[24] = system: CP237; test: as above; settings: P. falciparum in erythrocytes, SYBR Green DNA, 72 h; series mostly up to 28.7 µM
Procedure, shortened: as §1

[25] = system: CP238; test: as above; settings: P. falciparum in erythrocytes, SYBR Green DNA, 72 h; series mostly up to 28.7 µM
Procedure, shortened: as §1

[26] = system: CP247; test: as above; settings: P. falciparum in erythrocytes, SYBR Green DNA, 72 h; series mostly up to 28.7 µM
Procedure, shortened: as §1

[27] = system: CP250; test: as above; settings: P. falciparum in erythrocytes, SYBR Green DNA, 72 h; series mostly up to 28.7 µM
Procedure, shortened: as §1

[28] = system: CP252; test: as above; settings: P. falciparum in erythrocytes, SYBR Green DNA, 72 h; series mostly up to 28.7 µM
Procedure, shortened: as §1

[29] = system: CP256; test: as above; settings: P. falciparum in erythrocytes, SYBR Green DNA, 72 h; series mostly up to 28.7 µM
Procedure, shortened: as §1

[30] = system: CP260; test: as above; settings: P. falciparum in erythrocytes, SYBR Green DNA, 72 h; series mostly up to 28.7 µM
Procedure, shortened: as §1

[31] = system: CP262; test: as above; settings: P. falciparum in erythrocytes, SYBR Green DNA, 72 h; series mostly up to 28.7 µM
Procedure, shortened: as §1

[32] = system: CP265; test: as above; settings: P. falciparum in erythrocytes, SYBR Green DNA, 72 h; series mostly up to 28.7 µM
Procedure, shortened: as §1

ATP-dependent 6-phosphofructokinase (Trypanosoma brucei brucei), sequence (O15648 whole entry, looked up): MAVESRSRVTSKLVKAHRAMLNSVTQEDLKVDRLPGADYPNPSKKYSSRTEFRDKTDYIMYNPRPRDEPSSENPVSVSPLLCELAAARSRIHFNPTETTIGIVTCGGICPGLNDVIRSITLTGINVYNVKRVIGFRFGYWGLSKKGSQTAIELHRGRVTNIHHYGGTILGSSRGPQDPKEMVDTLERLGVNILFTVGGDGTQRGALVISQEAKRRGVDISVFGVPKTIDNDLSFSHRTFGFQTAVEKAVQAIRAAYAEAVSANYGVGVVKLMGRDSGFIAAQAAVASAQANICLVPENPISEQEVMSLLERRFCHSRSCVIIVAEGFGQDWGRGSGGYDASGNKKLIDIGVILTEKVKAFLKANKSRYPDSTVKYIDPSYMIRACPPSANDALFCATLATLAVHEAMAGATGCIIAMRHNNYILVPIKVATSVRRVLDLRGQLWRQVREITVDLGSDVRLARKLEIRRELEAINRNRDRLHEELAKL
Glutathione peroxidase 1 (Homo sapiens), sequence (P07203 whole entry, looked up): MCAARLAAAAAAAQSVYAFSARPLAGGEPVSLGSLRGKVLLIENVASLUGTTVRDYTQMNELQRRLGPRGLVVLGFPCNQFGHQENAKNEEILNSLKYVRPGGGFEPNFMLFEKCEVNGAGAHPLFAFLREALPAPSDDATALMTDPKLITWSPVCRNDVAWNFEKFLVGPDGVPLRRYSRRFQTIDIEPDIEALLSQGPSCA
Ubiquitin carboxyl-terminal hydrolase 1 (Homo sapiens), sequence (O94782 whole entry, looked up): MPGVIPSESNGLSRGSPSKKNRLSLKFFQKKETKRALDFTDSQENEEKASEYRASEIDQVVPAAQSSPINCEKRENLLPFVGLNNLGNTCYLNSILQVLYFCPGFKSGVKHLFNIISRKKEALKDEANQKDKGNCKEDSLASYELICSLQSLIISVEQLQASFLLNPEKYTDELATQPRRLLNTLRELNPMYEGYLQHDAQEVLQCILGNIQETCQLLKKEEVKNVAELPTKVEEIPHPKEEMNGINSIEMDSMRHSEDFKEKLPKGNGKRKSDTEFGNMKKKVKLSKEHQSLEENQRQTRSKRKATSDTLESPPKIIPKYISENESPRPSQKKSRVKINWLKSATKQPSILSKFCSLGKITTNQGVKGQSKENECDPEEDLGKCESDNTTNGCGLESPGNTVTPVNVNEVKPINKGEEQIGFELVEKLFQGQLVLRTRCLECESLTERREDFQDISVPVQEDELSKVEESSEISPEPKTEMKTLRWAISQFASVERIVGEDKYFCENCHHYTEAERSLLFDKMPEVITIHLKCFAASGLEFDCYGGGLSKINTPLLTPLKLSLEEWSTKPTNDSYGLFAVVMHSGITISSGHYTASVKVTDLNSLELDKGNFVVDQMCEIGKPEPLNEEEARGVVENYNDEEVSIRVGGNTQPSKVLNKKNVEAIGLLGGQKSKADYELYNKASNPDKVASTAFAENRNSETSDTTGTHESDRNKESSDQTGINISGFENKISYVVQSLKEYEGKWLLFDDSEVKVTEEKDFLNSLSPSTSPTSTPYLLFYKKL

CC(C)CN(C[C@@H](OP(=O)(O)O)[C@H](Cc1ccccc1)NC(=O)O[C@@H]1CCOC1)S(=O)(=O)c1ccc(N)cc1
inactive: outcome [1] | Potency [2] | Potency [3] | Potency [4] | Potency [5] | Potency [6] | Potency [7] | activity, negative = inhibition ([8]; parasite line A) -4.75% | activity, negative = inhibition ([8]; parasite line B) 9.93% | Potency [9] | Potency [10] | Potency [11] | Potency [12] | Potency [13] | Potency [14] | Potency [15] | Potency [16] | Potency [17] | Potency [18] | Potency [19] | Potency [20] | Potency [21] | Potency [22] | Potency [23] | Potency [24] | Potency [25] | Potency [26] | Potency [27] | Potency [28] | Potency [29] | Potency [30] | Potency [31] | Potency [32]
